# Experimental data reported in PubChem BioAssay (EPA / NIEHS).
# Inconclusive results are not listed. Activity calls are given as the source filed them. Rule for the calls, unless noted: active = hit-call score of the fitted dose curve at least 0.9, where 1 is the maximum; inactive = score below 0.9.
# Key:
# [1] = CCTE_Shafer_MEA_dev_firing_rate_mean: CCTE's Neural Network Formation Assay for Mean Firing Rate, Shafer Lab (AID 2284031)
# Procedure, shortened: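 Primary rat cortical neurons on 48-well, 16-electrode MEAs (PEI-coated, laminin at plating), exposed from day 0 with compound renewed at DIV 5 and 9. Spikes recorded DIV 5, 7, 9, 12; well-mean firing rate collapsed to trapezoidal AUC, loss-of-signal vs DMSO.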
# [2] = CCTE_Shafer_MEA_dev_per_burst_spike_percent: CCTE's Neural Network Formation Assay for Percent of Spikes in a Burst, Shafer Lab (AID 2284032)
# Procedure, shortened: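 Rat primary cortical neurons on 16-electrode MEA wells, dosed from plating day 0 for 12 days with renewal on DIV 5 and 9; spikes-in-bursts percentage averaged over bursting electrodes, collapsed as AUC across days 5, 7, 9, 12; loss direction versus DMSO.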
# [3] = CCTE_Shafer_MEA_dev_active_electrodes_number: CCTE's Neural Network Formation Assay for Number of Active Electrodes, Shafer Lab (AID 2284040; active = hit-call score of the fitted dose curve at least 0.9, where 1 is the maximum)
# Procedure, shortened: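 Rat cortical primary cultures, 1.5 x 10^5 cells/well, PEI-coated MEA, laminin drop. Continuous exposure DIV 0–12; full media/compound change DIV 5, 9. Readout: electrodes with mean firing ≥5 spikes/min; AUC across days; loss vs DMSO.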
# [4] = CCTE_Shafer_MEA_dev_burst_rate: CCTE's Neural Network Formation Assay for Burst Rate, Shafer Lab (AID 2284042)
# Procedure, shortened: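 Primary rat cortical neurons on PEI-coated 48-well MEA plates (laminin added with cells at plating) (16 electrodes/well), exposed from plating to day 12, dosing renewed at DIV 5 and 9. Burst rate averaged over active electrodes, recorded DIV 5, 7, 9, 12, summarized as AUC; loss versus DMSO.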
# [5] = CCTE_Shafer_MEA_dev_bursting_electrodes_number: CCTE's Neural Network Formation Assay for Number of Bursting Electrodes, Shafer Lab (AID 2284043; active = hit-call score of the fitted dose curve at least 0.9, where 1 is the maximum)
# Procedure, shortened: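 Primary rat cortical neurons plated on 16-electrode MEA wells, exposed from day 0 with compound renewed at DIV 5 and 9. Electrodes bursting ≥1 burst per 2 min counted on days 5, 7, 9 and 12; trapezoidal AUC across days, fitted for loss versus DMSO.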
# [6] = CCTE_Shafer_MEA_dev_per_burst_interspike_interval: CCTE's Neural Network Formation Assay for Burst Interspike Interval, Shafer Lab (AID 2284044);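 note: mean spike spacing inside bursts as AUC over recordings on days 5 7 9 12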
# Procedure, shortened: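 Primary rat cortical neurons on 48-well MEA plates, exposed from day 0 through day 12, treatment renewed at DIV 5 and 9. Within-burst interspike interval recorded days 5, 7, 9, 12, well-averaged, summarised as AUC; negative fit versus DMSO.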
# [7] = CCTE_Shafer_MEA_dev_burst_duration_mean: CCTE's Neural Network Formation Assay for Mean Burst Duration, Shafer Lab (AID 2284045)
# Procedure, shortened: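 Primary rat cortical neurons on 48-well 16-electrode MEA plates, exposed from day 0 with renewal at DIV 5 and 9; spontaneous activity recorded on days 5, 7, 9, 12. Well-mean burst duration across bursting electrodes, collapsed as trapezoidal AUC; DMSO baseline.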
# [8] = CCTE_Shafer_MEA_dev_interburst_interval_mean: CCTE's Neural Network Formation Assay for Mean Interburst Interval, Shafer Lab (AID 2284046);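 note: well-mean interburst interval of bursting electrodes as AUC over four recording days; curve fitted for decrease in interburst interval relative to DMSO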
# Procedure, shortened: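 Recordings on days 5, 7, 9 and 12 give well-mean interburst interval across actively bursting electrodes, summarized as area under the curve. Cultures: rat cortical neurons, continuous exposure from day 0, compound renewed at feeds; decrease analyzed versus DMSO.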
# [9] = CCTE_Shafer_MEA_dev_inter_network_spike_interval_mean: CCTE's Neural Network Formation Assay for Mean Inter-network Spike Interval, Shafer Lab (AID 2284047)
# Procedure, shortened: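 Primary rat cortical neurons on 16-electrode MEA wells, exposed from plating day 0 through DIV 12, compound renewed at DIV 5 and 9 media changes. Mean interval between network-spike peaks recorded DIV 5, 7, 9, 12; collapsed as trapezoidal AUC, fitted downward versus DMSO.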
# [10] = CCTE_Shafer_MEA_dev_network_spike_peak: CCTE's Neural Network Formation Assay for Mean Number of Electrodes in Network Spike, Shafer Lab (AID 2284049)
# Procedure, shortened: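 Network-spike peak electrode count from recordings on days 5, 7, 9 and 12 was combined as trapezoidal area under the curve. Rat cortical cultures were treated continuously from plating, with compound renewed at each feed (DIV 5, 9); fits versus DMSO.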
# [11] = CCTE_Shafer_MEA_dev_spike_duration_mean: CCTE's Neural Network Formation Assay for Mean Spike Duration, Shafer Lab (AID 2284051);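 note: mean network spike duration pooled as area under curve over DIV 5 to 12 recordings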
# Procedure, shortened: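 Primary rat cortical neurons on 16-electrode MEA wells (PEI-coated, laminin in plating drop), exposed from plating through DIV 12 with compound renewed at DIV 5 and 9. Mean network-spike duration recorded DIV 5, 7, 9, 12; trapezoidal AUC across days, DMSO baseline.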
# [12] = CCTE_Shafer_MEA_dev_network_spike_duration_std: CCTE's Neural Network Formation Assay for Standard Deviation of Network Spike Duration, Shafer Lab (AID 2284052);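 note: area under curve of spike duration SD across recording days 5 to 12; hits are decreases in network spike duration SD versus DMSO vehicle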
# Procedure, shortened: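 Primary rat cortical neurons on PEI-coated 16-electrode MEA wells, exposed from plating day 0 through day 12 with compound renewed at DIV 5 and 9. Network spike duration SD recorded on days 5, 7, 9, 12, collapsed as trapezoidal AUC; loss-of-signal fit versus DMSO.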
# [13] = CCTE_Shafer_MEA_dev_per_network_spike_spike_number_mean: CCTE's Neural Network Formation Assay for Mean Number of Spikes in a Network Spike, Shafer Lab (AID 2284053)
# Procedure, shortened: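 Primary rat cortical neurons on 48-well, 16-electrode MEA plates were exposed from plating to DIV 12, with dosing renewed on DIV 5 and 9. Spikes per network spike (0.05 s peak window) were recorded on DIV 5, 7, 9 and 12 and collapsed as trapezoidal AUC versus DMSO.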
# [14] = CCTE_Shafer_MEA_dev_per_network_spike_spike_percent: CCTE's Neural Network Formation Assay for Percent of Spikes in a Network Spike, Shafer Lab (AID 2284054)
# Procedure, shortened: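 Rat primary cortical neurons were grown on 48-well MEA plates (16 electrodes/well), exposed from plating day 0 through day 12, with treatment renewed on DIV 5 and 9. Percent of spikes within 0.05 s network-spike peaks was measured, summarised as AUC across days 5, 7, 9, 12.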
# [15] = CCTE_Shafer_MEA_dev_LDH: CCTE's Lactate Dehydrogenase Assay for Cytotoxicity in the Neural Network Formation Assay, Shafer Lab (AID 2284068; active = hit-call score of the fitted dose curve at least 0.9, where 1 is the maximum;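 note: exposure for twelve days from plating with re-dosing on DIV 5 and 9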)
# Procedure, shortened: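 Primary rat cortical neurons were plated on PEI/laminin MEA plates and exposed from day 0 for twelve days, with compound renewed at DIV 5 and 9. Cytotoxicity was determined by spectrophotometric LDH assay relative to DMSO.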
# [16] = CCTE_Shafer_MEA_dev_AB: CCTE's Alamar Blue Assay for Cytotoxicity in the Neural Network Formation Assay, Shafer Lab (AID 2284083; active = hit-call score of the fitted dose curve at least 0.9, where 1 is the maximum;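 note: twelve days of exposure from plating with re-dosing on DIV 5 and 9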)
# Procedure, shortened: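 Primary rat cortical neurons on PEI-coated 48-well MEA plates, 1.5 x 10^5 cells/well in laminin drop; compound exposure from day 0 of plating for twelve days, renewed at medium changes on DIV 5 and 9. Viability read as resazurin reduction by fluorescence, relative to DMSO.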
# [17] = CCTE_Shafer_MEA_dev_mutual_information_norm: CCTE's Neural Network Formation Assay for Mutual Information Normalization, Shafer Lab (AID 2284091)
# Procedure, shortened: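 Primary rat cortical neurons on PEI-coated 48-well MEA plates, 1.5 x 10^5 cells/well, exposed from day 0 through day 12 with re-dosing at DIV 5 and 9. Mutual information between electrodes recorded days 5, 7, 9, 12; trapezoidal AUC, loss-of-signal fit versus DMSO.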
# [18] = CCTE_Shafer_MEA_dev_correlation_coefficient_mean: CCTE's Neural Network Formation Assay for Mean Correlation Coefficient, Shafer Lab (AID 2284093)
# Procedure, shortened: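 Spontaneous activity recorded on days 5, 7, 9 and 12 post-plating; pairwise spike correlations are averaged across active electrodes and collapsed to an area-under-curve. Rat cortical cultures are dosed from plating through 12 days, with compound renewed at media changes.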
# [19] = UKN2_HCS_IMR90_neural_migration: University of Konstanz (UKN) Leist Lab Neural Crest Cell Migration Assay in human induced IMR90 Pluripotent Stem Cells (UKN2) (AID 2284204); conditions: actives raise or lower the signal
# Procedure, shortened: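 iPSC-derived IMR90 neural crest cells seeded around stoppers on PLO/laminin/fibronectin; migration started in N2-S medium with EGF/FGF, compounds added after 24 h for 24 h. Migration into cell-free area imaged after calcein-AM/Hoechst staining; bidirectional fit versus DMSO.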
# [20] = IUF_NPC1b_proliferation_BrdU_72hr: Leibniz Research Institute for Environmental Medicine (IUF) 72-hour Neural Progenitor Cell Bromodeoxyuridine (BrdU) Proliferation Assay (NPC1b) (AID 2284207)
# Procedure, shortened: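 BrdU luminescence ELISA quantified DNA synthesis over the last 16 h of a 72 h exposure, fitted against DMSO. Primary hNPC spheres from gestational week 16-19 cortex grown with EGF/FGF at 37C, pH 7.2-7.6.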
# [21] = IUF_NPC1a_proliferation_area_72hr: Leibniz Research Institute for Environmental Medicine (IUF) 72-hour Neural Progenitor Cell Proliferation Area Assay (NPC1a) (AID 2284208)
# Procedure, shortened: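 Single 0.25–0.35 mm human fetal neural progenitor spheres in proliferation medium with EGF and FGF, exposed 72 h from plating without renewal at 37C, pH 7.2-7.6. Sphere area growth measured by automated phase-contrast imaging, relative to DMSO.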
# [22] = IUF_NPC1_viability_72hr: Viability Assessment at 72 hours in the Leibniz Research Institute for Environmental Medicine (IUF) Neural Progenitor Cell Proliferation Assay (NPC1) (AID 2284209)
# Procedure, shortened: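 Human fetal-cortex neural progenitor spheres (0.25–0.35 mm, one per well) grown in EGF/FGF proliferation medium at 37C, pH 7.2-7.6, exposed 72 h without renewal; viability read as alamar blue resazurin-to-resorufin fluorescence relative to DMSO.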
# [23] = CCTE_Mundy_HCI_Cortical_Synap_Neur_Matur_NeuriteSpotCountPerNeuriteLength: CCTE's Synaptogenesis and Neurite Maturation Assay in rat cortical cells for Neurite Spot Count per Neurite Length, Mundy Lab (AID 2284210)
# Procedure, shortened: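 Rat primary cortical cultures, AraC added at DIV 5 to suppress glia; chemical exposure from DIV 7 to DIV 12. Fixed cells stained for MAP2 and synaptophysin plus Hoechst; synaptophysin puncta per neurite length quantified by high-content imaging, relative to DMSO.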
# [24] = CCTE_Mundy_HCI_Cortical_Synap_Neur_Matur_BPCount: CCTE's Synaptogenesis and Neurite Maturation Assay in rat cortical cells for Branch Point Count, Mundy Lab (AID 2284211)
# Procedure, shortened: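 Branch point number is quantified by automated imaging of fluorescently labelled neurites and synapses in rat primary cortical neurons exposed from DIV 7 to DIV 12. Activity is analysed relative to DMSO negative control.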
# [25] = CCTE_Mundy_HCI_Cortical_NOG_NeuriteCount: CCTE's Neurite Outgrowth Assay in rat cortical cells for Neurite Count, Mundy Lab (AID 2284212);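 note: cells fixed about two days after chemical exposure began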
# Procedure, shortened: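 Neurite number per cell from high-content imaging of betaIII-tubulin immunostaining, with Hoechst nuclear counterstain.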
# [26] = CCTE_Mundy_HCI_Cortical_NOG_NeuriteLength: CCTE's Neurite Outgrowth Assay in rat cortical cells for Neurite Length, Mundy Lab (AID 2284213);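 note: neurites imaged about 48 to 50 h after chemical exposure began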
# Procedure, shortened: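 Neurite length was read by high-content imaging of βIII-tubulin-labelled neurites in rat primary cortical cultures. Activity was fitted relative to DMSO.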
smiles,measurement,setting,value
CC(=O)[O-].[Tl+],outcome,[1],inactive
same,outcome,[2],inactive
same,outcome,[3],inactive
same,outcome,[4],inactive
same,outcome,[5],inactive
same,outcome,[6],inactive
same,outcome,[7],inactive
same,outcome,[8],inactive
same,outcome,[9],inactive
same,outcome,[10],inactive
same,outcome,[11],inactive
same,AC50,[12],12.1 µM (active)
same,outcome,[13],inactive
same,outcome,[14],inactive
same,outcome,[15],inactive
same,outcome,[16],inactive
same,outcome,[17],inactive
same,outcome,[18],inactive
same,outcome,[19],inactive
same,AC50,[20],82.1 µM (active)
same,AC50,[21],76.8 µM (active)
same,outcome,[22],inactive
same,AC50,[23],35.1 µM (active)
same,AC50,[24],9.92 µM (active)
same,AC50,[25],59.5 µM (active)
same,AC50,[26],75.3 µM (active)
